Laboratory results published in the supplement of paper PMC11417369.
± gives the standard deviation of the averaged measurements. In all, about 25,000 sequences were measured (“ln(normalized median fluorescence intensity)”: median about 8.6, highest 2% from about 10 on). The sample holds the highest values, similar sequences and a random draw of the others, so the mix is not that of the screen.

These sequences were tested on PfAP2-EXP AP2 domain (GST-tagged) (assay: gcPBM binding intensity (ln(normalized median fluorescence intensity)); higher = stronger DNA binding).
Outline: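 For binding intensity, the highest Masliner-normalised natural-log median intensity across replicate spots of either probe orientation was taken. Protein bound to the array was stained with Alexa488 anti-GST antibody and scanned at 488 nm. The protein, GST-tagged P. falciparum DNA-binding domains from E. coli at about 25 μg on average, had been applied for 1 h to an Agilent 4 × 180k array of primer-extended double-stranded 36-bp intergenic genomic probes and negative controls.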

Sequence	gcPBM binding intensity (ln)
TTAATTAAGAAACACACACACATATATATATATATT [CACACA_site2290]	8.67 ± 0.42
ATATATATATATATATGTACATATGTATGTGTTTGT [XGTACX_site397]	9.93 ± 0.42
AATTATATTTGAAATACACACATAAAAACCATATAG [CACACA_site7598]	8.89 ± 0.51
TCACATACATTACTTACACACCATATTAAGATATAC [CACACA_site4415]	8.68 ± 0.43
TATTTTATAAATTAATGTACATAAATTATATCTACT [XGTACX_site3625]	8.35 ± 0.16
TCAAAGCACAGATACACACACATATATATATATATA [CACACA_site287]	10 ± 0.42
AAAAATAAAAAATATAAAAATATAAAAATATAAAAA [XGTACX_negctrl_site51]	8.32 ± 0.38
TATTACATTGTTGAATGTACTCATTTAAAATTTATA [XGTACX_site7987]	8.34 ± 0.38
TATATATTAAAAATAGTGCAAAATAATATATATATA [GTGCAC_site9716]	9.845 ± 0.049
TTATATTTATAAAGGTGTACCTTAAAATGATTTTAC [XGTACX_site3774]	8.19 ± 0.25
TAATATTATTTTTCAGTGCAATATAACCTTAGAATT [GTGCAC_site9417]	8.38 ± 0.32
CACAAGAAAGTTCACACACACACATATATATATATA [CACACA_site6009]	10.2 ± 0.18
TTACATATGGTTAGTAGTACATATATAAATGTAAAT [XGTACX_site7206]	8.62 ± 0.47
TATATTAAATATTACACACATACATTTAGTGTCAAA [CACACA_site1990]	8.35 ± 0.37
TAAATAAATACATACACACACATACATATATATATA [CACACA_site3129]	9.86 ± 0.26
TATTATAATTAATATACACACGCTTATATATATATA [CACACA_site75]	9.93 ± 0.3
GGATTTATTATATATACACACATACAGATATATATA [CACACA_site5222]	8.48 ± 0.3
TTTATTTTGACAGATTGTACACTTTATACATGTTTT [XGTACX_site2356]	8.8 ± 0.44
AAAAGGAACGGACACACACACATATATATATATATA [CACACA_site5894]	10.2 ± 0.49
GGAATTATAATAAATGGTACACATAAAAAAAAAAAA [XGTACX_site8343]	8.77 ± 0.59
AATCCACAAAGACACACACACACATATATATATATA [CACACA_site1269]	10.2 ± 0.35
AAAAATTAACAAAAGGTGCAAACAAATAGTGGTTTT [GTGCAC_site9998]	8.865 ± 0.049
AAAAAAAAAAATATCACACACACATAAATATAAACA [CACACA_site7138]	8.6 ± 0.61
AGTATACATATATATACACACACATATATATATATA [CACACA_site7883]	9.98 ± 0.62
TAAATAAAAAAACACACACACATATATATATATATA [CACACA_site2269]	10.2 ± 0.25
AATACCCAAGGACACACACACACATATATATATATA [CACACA_site8345]	10.2 ± 0.26
TCATACATGTATATGTGTACATATAATGTATATTCC [XGTACX_site6082]	8.3 ± 0.3
TCATTTTATTTTTTCACACACACATATATATATATA [CACACA_site3333]	10.1 ± 0.33
